Compound activity as filed in PubChem BioAssay.
ALDH1A1 block: qHTS Assay for Inhibitors of Aldehyde Dehydrogenase 1 (ALDH1A1); AID 1030, 2008; Purified ALDH1A1, NADH fluorescence, propionaldehyde substrate; hit rate 7.3% among 220,000; Potency, µM (doses to about 75.3 µM), without a hit: at the highest dose activity, negative = inhibition, most hits filed as inhibitors; active means well fitted inhibition curve with a large enough effect, not every such curve was filed as active; inconclusive means small, poorly fitted or top-dose-only effect, or another doubt; inactive means no such curve, though single readings can be large or run the other way;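 further: potency means the concentration at half of the fitted maximal effect; plate controls were no enzyme wells and a reference inhibitor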
Target sequence (P00352 whole entry, looked up): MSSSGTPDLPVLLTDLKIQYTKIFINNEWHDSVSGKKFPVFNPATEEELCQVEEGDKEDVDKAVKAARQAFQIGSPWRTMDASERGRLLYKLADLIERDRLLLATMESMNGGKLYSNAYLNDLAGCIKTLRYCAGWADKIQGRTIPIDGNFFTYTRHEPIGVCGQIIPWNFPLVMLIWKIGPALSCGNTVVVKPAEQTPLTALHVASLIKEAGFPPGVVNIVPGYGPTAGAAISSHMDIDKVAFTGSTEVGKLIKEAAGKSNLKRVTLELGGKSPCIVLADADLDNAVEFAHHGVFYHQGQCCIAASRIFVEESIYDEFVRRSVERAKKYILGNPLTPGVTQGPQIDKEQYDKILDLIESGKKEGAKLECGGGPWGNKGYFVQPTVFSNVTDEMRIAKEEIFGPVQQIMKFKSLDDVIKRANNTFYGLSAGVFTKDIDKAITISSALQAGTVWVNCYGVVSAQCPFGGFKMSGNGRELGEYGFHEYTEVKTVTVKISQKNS
IMPase inh: qHTS Assay for Identifying the Cell-Membrane Permeable IMPase Inhibitors. Inositol monophosphatase 1 (Rattus norvegicus), P97697. CHO-M1 cells, IP1 accumulation, HTRF TR-FRET ratio. inhibition (IP1 accumulation), % at 46.1 µM. 120,000 tested, under 10 active; active means well fitted curve in the direction sought with a large enough effect in the signal ratio, not every such curve was filed as active; inconclusive means small, poorly fitted or top-dose-only effect, or a change in a side signal; inactive means no such curve, though single readings can be large or run the other way; the % refers to the signal ratio;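 further: cells stimulated with carbachol in lithium chloride buffer; plate controls were DMSO basal wells for no effect and reference inhibitor wells for full effect; higher means more IMPase inhibition seen as more IP1 and lower FRET ratio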
Target sequence (P97697 whole entry, looked up): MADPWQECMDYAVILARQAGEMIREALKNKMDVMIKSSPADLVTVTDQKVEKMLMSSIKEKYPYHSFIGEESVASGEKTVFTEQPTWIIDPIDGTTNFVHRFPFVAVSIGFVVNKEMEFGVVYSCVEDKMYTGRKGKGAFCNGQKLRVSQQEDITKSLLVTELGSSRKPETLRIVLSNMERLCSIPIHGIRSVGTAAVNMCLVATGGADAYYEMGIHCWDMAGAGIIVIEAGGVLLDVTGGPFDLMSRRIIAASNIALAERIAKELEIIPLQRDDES
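CHO-M1 cells (CHO stably expressing M1 receptor), compound up to 46 uM final, stimulated with carbachol (50 uM as added) in buffer with 50mM LiCl, pH 7.4, 30 min at 37C. Cytosolic IP1 read by TR-FRET; AC50 from Hill fits.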
PNC assembly inh: High Content Assay for Compounds that inhibit the Assembly of the Perinucleolar Compartment; PC3M PTB-GFP, PNC prevalence imaging, 16 h; hits give low values; activity change (PNC), negative = inhibition, % at 10 µM; AID 2417, 2010; hit rate 3.1% among 140,000;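 active means readout at or below -70, meaning at least 70% loss of cells showing the perinucleolar compartment, a nuclear body marking cancer cells; inconclusive means readout between -30 and a set limit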;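 further: plate controls were DMSO wells for no effect and camptothecin positive control wells for full effect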
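Compounds are pinned in duplicate onto adhered PC3M cells stably expressing GFP-tagged PTB and incubated 16 h at 37 C. Cells are then fixed, nuclei stained with Hoechst, and PNC-positive cells counted.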
HPGD inh: qHTS Assay for Inhibitors of HPGD (15-Hydroxyprostaglandin Dehydrogenase); purified HPGD, NADH fluorescence kinetic, PGE2 substrate; hit rate 4.3% among 150,000; 15-hydroxyprostaglandin dehydrogenase [NAD(+)] (Homo sapiens), P15428; Potency, µM, without a hit: top-dose activity change, negative = inhibition, most hits filed as inhibitors; active means well fitted inhibition curve with a large enough effect, not every such curve was filed as active; inconclusive means small, poorly fitted or top-dose-only effect, or another doubt; inactive means no such curve, though single readings can be large or run the other way; further: potency means the concentration at half of the fitted maximal effect
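20 nM HPGD preincubated 15 min at room temperature with compound in 50 mM Tris-HCl pH 8, 0.01% Tween 20. Started with 1 mM NAD+ and 30 uM prostaglandin E2; NADH fluorescence (360/450 nm) read 5 times over 30-s intervals, last minus first.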
12-hLO inh: qHTS Assay for Inhibitors of 12-hLO (12-human lipoxygenase) | Polyunsaturated fatty acid lipoxygenase ALOX12 (Homo sapiens), P18054 | Potency, µM (top dose mostly 57.1 µM), for inactives: at the highest dose activity change, negative = inhibition, hits mostly inhibitors | hit rate 0.12% among 150,000 | purified 12-hLO, xylenol orange hydroperoxide absorbance; further: potency means the concentration at half of the fitted maximal effect; nearly all actives have a fitted effect of over 55% in size
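Xylenol orange chromogenic assay: hydroperoxide from 12hLO oxidises Fe(II), giving red-shifted Fe(III)-XO absorbance. Conditions: 150 nM enzyme, 40 uM arachidonic acid, 25 mM Hepes pH 7.0, 0.01% Triton X-100, 30 min, room temperature.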
IMPase Li cell: qHTS Assay for Identifying the Cell-Membrane Permeable IMPase Inhibitors: Potentiation with Lithium | CHO-M1 cells, IP1 TR-FRET (IP-One), carbachol + lithium | Potency, µM (top dose mostly 59.4 µM), for inactives: top-dose activity, negative = IMPase inhibition, most hits filed as inhibitors | hit rate 0.35% among 210,000;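 further: IP1 builds up when IMPase is blocked and the TR-FRET signal falls; potency means the concentration at half of the fitted maximal effect; plate controls were basal vehicle for no effect and high inhibitor control for full effect; nearly all actives have a fitted effect of over 50% in size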
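CHO cells stably expressing M1 receptor (2000/well) were cultured 16–30 h, then exposed to compounds with a small lithium addition for 30 min at 37C. IP1 was measured by TR-FRET competition; AC50 from Hill fits.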
An asterisk follows results filed as active; u = inconclusive; x = not tested or not shown; [ ] = remark or other dose. The list is not random: actives were taken first. Their share in the collection is about 11%. Unless noted, the call rests on the fitted dose curve; in most records, active means well fitted curve in the direction sought with a large enough effect; inconclusive means small, poorly fitted or top-dose-only effect, or another doubt; inactive means no such curve, though single readings can be large; an effect the other way counts as inactive or inconclusive. Unless noted, on the % scale 0 is the no-effect control and ±100 the full control effect.

SMILES | ALDH1A1 block | IMPase inh | PNC assembly inh | HPGD inh | 12-hLO inh | IMPase Li cell
CS(=O)(=O)N1CCc2cc(NC(=O)c3ccc(Cl)cc3Cl)ccc21 | u | x | x | x | x | 5%
CCOc1ccc2nc(Cl)c(C3CC(c4ccc(C)cc4)=NN3C(=O)CCCC(=O)O)cc2c1 (stereo not drawn) | x | 8 | x | x | x | x
COC(=O)[C@@]1(Cc2ccccc2)[C@H]2c3cc(C(=O)N(C)C)n(Cc4c(CO)[nH]cc(C)c4=O)c3C[C@H]2CN1C(=O)c1ccccc1 | -4% | x | x | -7% | -2% | -7%
COc1ccc(OCC(=O)Nc2cc(-c3nc4ccccc4s3)ccc2C)cc1 | x | -2 | x | x | x | x
CN(C)c1ccc(NC(=O)c2cccc(C(=O)Nc3ccc(N(C)C)cc3)n2)cc1 | 8.9µM* | x | 119 | -17% | -2% | 19%
COc1cc(NC(=O)c2ccccc2Cl)c(OC)cc1NC(=O)CN1CCOCC1 | -8% | 9 | -90* | -8% | -3% | -5%[38.3 µM]
CC1CCN(CC(=O)Nc2sc3c(c2C#N)CCC3)CC1 | u | 7 | 9 | x | -7% | x
COc1ccc(/C(O)=C2\C(=O)C(=O)N(c3cc(C)on3)C2c2ccccc2OC)cc1 (stereo not drawn) | 22µM* | -29 | -14 | -24% | -6% | 6.3µM*
O=C(c1ccco1)N1CCN(c2ncnc3sc4c(c23)CCC4)CC1 | 10µM* | 9 | u | 32µM* | -6% | -6%[38.3 µM]
Fc1ccc(/C=C2\CCCC3=C2NC(=S)NC3c2ccc(F)cc2)cc1 (stereo not drawn) | u | x | 31 | 25µM* | u | 6%
COC(=O)c1sc(NC(=O)c2ccc(Cn3cc(Cl)cn3)o2)c(C#N)c1C | 3.5µM* | 1 | 6 | 16µM* | -8% | -10%[38.3 µM]
O=C(C1CCN(C2CC(=O)N(c3cccc(Cl)c3)C2=O)CC1)N1CCCC1 (stereo not drawn) | 3.2µM* | 14 | -18 | -20% | -10% | 11%[38.3 µM]
O=S(=O)(Nc1cccc(-c2nc3cccnc3s2)c1)c1ccc2c(c1)OCCO2 | u | -3 | -20 | -22% | -10% | 26%[38.3 µM]
Oc1ccc(/C=N/NC(=S)Nc2cccnc2)c(O)c1 | -74% | 13 | 37 | u | 1% | 21%
CC1Cc2ccccc2N1C(=O)CSc1nnc2sc3ccccc3n12 (stereo not drawn) | 14µM* | -4 | u | -4% | -2% | 10%[38.3 µM]
COc1ccc(-c2csc(NNC3=NCCCCC3)n2)cc1 | 13µM* | x | x | x | x | 19%
CCc1cc2ccc(C)cc2nc1SCC(=O)NNC(=O)c1ccco1 | 4µM* | x | u | 0% | -2% | 4%
COc1ccc(-c2nc(-c3ccccc3)c(-c3cc([N+](=O)[O-])ccc3C)[nH]2)cc1OC | -7% | 14 | -10 | -26% | -4% | 28%[38.3 µM]
CC1=CCC2CC1C2(C)C (stereo not drawn) | -16% | x | x | -1% | -4% | -12%
COc1ccc(CNc2ccnc(-c3ccccc3C(F)(F)F)n2)c(OC)c1 | -1% | x | x | -12% | 0% | 12%
O=C(NNC(=S)Nc1cccc(C(F)(F)F)c1)c1ccccc1Cl | 8.9µM* | x | -4 | -20% | -4% | -2%
O=[N+]([O-])c1ccc(Sc2cccc[n+]2[O-])c2nonc12 | 2.2µM* | x | x | x | x | x
CCc1ccc(/C=C/C(=O)c2ccc(N3CCOCC3)cc2)cc1 | -6% | 9 | 24 | -15% | -1% | 2%
Cc1cccc(C(=O)c2c(N)sc3c2CCC(C)C3)c1 (stereo not drawn) | 7.9µM* | -1 | -14 | x | -14% | x
COc1ccc(C)cc1NC(=O)CN(c1cc(C(F)(F)F)ccc1Cl)S(C)(=O)=O | x | 13 | x | x | x | x
SMILES | ALDH1A1 block | IMPase inh | PNC assembly inh | HPGD inh | 12-hLO inh | IMPase Li cell
CC(=O)c1cccc(NC(=O)N2CCCC2C(=O)Nc2c(C)cccc2C)c1 (stereo not drawn) | 25µM* | 4 | 5 | -8% | 3% | 0%[38.3 µM]
CC(OC(=O)c1cccs1)C(=O)NCc1ccc2c(c1)OCO2 (stereo not drawn) | 4% | 1 | -9 | 28µM* | 1% | 6%[38.3 µM]
Cc1cc(CNC(=O)[C@H](C)[C@H]2C[C@]2(C)[C@H](NC(=O)OCc2ccccc2)c2ccccc2)nn1C | 4µM* | x | x | -9% | -1% | -23%
CCCCSC1=C(C#N)C(c2ccccc2C)CC(=O)N1 (stereo not drawn) | -12% | 5 | 5 | u | -2% | 7%[38.3 µM]
CC(=O)Nc1ccc(N(C(=O)CNC(=O)c2ccco2)C(C(=O)NCc2ccco2)c2ccccc2F)cc1 (stereo not drawn) | 7.9µM* | x | x | x | x | -1%
CO[C@H]1COC(=O)[C@H](C)COC(=O)[C@@H](OCc2ccccc2)/C=C\[C@@H]1C | -15%[13.5 µM] | x | x | x | x | x
O=C(CSc1n[nH]c(-c2cccnc2)n1)Nc1ccccc1 | 1% | 5[0.0738 µM] | -30 | 10µM* | 2% | -5%
Cc1ccc(C(=O)Nc2ccccc2C(=O)N2CCCC2)cc1[N+](=O)[O-] | 4% | x | -8 | -11% | -3% | 2%
Cc1cccc(NC(=O)Cn2c(O)c(N=NC(=O)c3ccncc3)c3ccccc32)c1 | 13µM* | x | x | x | x | 6%
CCCC/C(C)=N/NC(=O)c1cn(-c2ccccc2)nc1-c1ccccc1 | 0.56µM* | u | -14 | -27% | 3% | 1%
COCCNC(=O)C(C)OC(=O)c1cc2occc2n1C (stereo not drawn) | 32µM* | -4 | -11 | 14µM* | -12% | 39%[38.3 µM]
CCOC(=O)c1c(NC(=O)/C=C/c2ccc(C)cc2)sc(C(C)=O)c1C | x | -5 | x | x | x | x
O=C(Oc1ccc(C(=S)N2CCCCC2)cc1)c1ccccc1 | 11µM* | x | x | x | x | 8%
COCCOC(=O)c1[nH]c2c(c1C)C(=O)CC(c1ccc(F)cc1)C2 (stereo not drawn) | 5% | 4 | u | -6% | -2% | 8%[38.3 µM]
O=C1SC(c2ccccc2)=C/C1=C\N1CCCCC1 | u | 3 | -10 | -32% | u | -3%[38.3 µM]
CCC1=C(OC(=O)N(CC)CC)N2C(=O)OC(=NCCOC)[C@]2(C)[C@H]2C1=CC[C@H]1C(=O)NC(=O)[C@H]12 | -8% | x | x | -5% | -3% | -3%
Cc1cc(N2C(=O)C(O)=C(C(=O)c3ccc(C)o3)C2c2cccs2)no1 (stereo not drawn) | 22µM* | u | 17 | 28µM* | 13% | 10µM*
O=C(O)[C@@H](O)c1ccc(F)cc1 | 1%[13.5 µM] | x | x | -4% | -7%[11.4 µM] | 4%
FB(F)F | 1% | x | x | 5% | -3% | -6%
N#Cc1ccc(-c2ccc(F)cc2)nc1SCC(=O)Nc1sc2c(c1C#N)CCC2 | 25µM* | 5 | 17 | u | -8% | u
CN(C)c1ccc(NC(=S)NC(=O)/C=C/c2ccco2)cc1 | 5% | x | x | x | x | 0%
COc1cccc(-c2ccc3ncnc(NCCN4CCOCC4)c3c2)c1 | u | x | x | x | x | 17%
